Screening data from PubChem BioAssay.
Pf growth 48h – Primary qHTS for delayed death inhibitors of the malarial parasite plastid, 48 hour incubation; 310,000 tested, 5.9% active; AID 504832, 2011; P. falciparum luciferase growth in erythrocytes, 48 h; Potency, µM (doses to about 28.7 µM), for inactives: at the highest dose activity change, negative = inhibition, most hits filed as inhibitors; also: potency is read from the fitted curve at half-maximal effect; % is scaled to controls: 0 for no effect and ±100 for the full control effect
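Parasite viability was followed by luminescence of a genomically integrated firefly luciferase. Cultures held 0.1% parasitemia at 2% hematocrit (final), incubated under 5% CO2 at 37 C.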
Shiga toxin inh – A qHTS for Small Molecule Inhibitors of Shiga Toxin; Vero cells, Shiga toxin protein synthesis inhibition reporter; inhibition, % at 38.7 µM; 290,000 tested, 9.2% active; AID 2315, 2010; in the data active = inhibition mostly above about 28%, no sharp cut-off; inactive = mostly below about 43%; also: 0% is about no effect
AMA1-RON2 inh – qHTS for Inhibitors of AMA1-RON; Towards Development of Antimalarial Drug Lead: Primary Screen; Plasmodium falciparum AMA1 (3D7) - RON2 peptide interaction; AlphaScreen AMA1-biotinylated RON2 peptide binding; Potency, µM (top dose mostly 58.2 µM), inactives show at the highest dose activity change, negative = inhibition, actives largely listed as inhibitors; 360,000 tested, 0.2% active; AID 720542, 2013;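 also: potency is read from the fitted curve at half-maximal effect; 0% = vehicle wells and -100% = peptide control; nearly all actives have a fitted effect of over 45% in size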
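AMA1 (3D7) with his tag at 25 nM final met compounds first, then biotinylated RON2 peptide at 25 nM; detection used donor plus acceptor beads, 10 µg/mL apiece, read by AlphaScreen after 30 min at room temperature.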
HCV inhibitor – qHTS Assay for Inhibitors of Hepatitis C Virus (HCV); Huh7.5.1 HCVcc-Cre infection, luciferase reporter, 44 h; Potency, µM (doses to about 41.8 µM), for the others: at the top dose activity change, negative = inhibition, actives largely listed as inhibitors; 340,000 tested, 3.4% active; AID 651820, 2012; also: potency is read from the fitted curve at half-maximal effect; % is scaled to controls: 0 for no effect and ±100 for the full control effect
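After 44 h co-culture of compound, cells and HCVcc-Cre (~0.5 moi), substrate is added for 15 min at room temperature and luciferase measured over 15 sec. Cells were seeded at 1,000/well and pre-cultured 4 h.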
Pf growth 96h – Primary qHTS for delayed death inhibitors of the malarial parasite plastid, 96 hour incubation | P. falciparum luciferase reporter growth, 96 h | Potency, µM (series often up to 28.7 µM), for the others: at the highest dose activity change, negative = inhibition, most hits filed as inhibitors | 320,000 tested, 6.9% active | AID 504834, 2011; also: potency is read from the fitted curve at half-maximal effect; % is scaled to controls: 0 for no effect and ±100 for the full control effect
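Two parasite generations (96 h, 37 C, 5% CO2) of compound exposure in infected erythrocytes (0.05% parasitemia, 2% hematocrit). Luciferase-reporter P. falciparum; decreased luminescence indicates inhibited growth, aimed at apicoplast-acting delayed death.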
CHX counter – Cycloheximide Counterscreen for Small Molecule Inhibitors of Shiga Toxin. cell reporter, cycloheximide protein synthesis inhibition counterscreen. max response, %. 300,000 tested, 12% active. AID 2314, 2010; in the data active = max response mostly above about 13%, no sharp cut-off; inactive = mostly below about 14%; also: read at 38.3 µM for the half of the compounds with a filed dose; 0% is about no effect
Starred values were filed as active, the others as inactive; ? = inconclusive; . = no result shown; [ ] = another dose, or the depositor's remark. Hits are enriched below; roughly 21% of the tested compounds scored in any of these assays. Unless noted, calls follow the shape of the dose curve; as a rule, active = well fitted curve in the direction sought with a large enough effect; inconclusive = small, poorly fitted or top-dose-only effect, or another doubt; inactive = no such curve, though single readings can be large; an effect the other way counts as inactive or inconclusive.

SMILES	Pf growth 48h	Shiga toxin inh	AMA1-RON2 inh	HCV inhibitor	Pf growth 96h	CHX counter
CC(C)=CCC/C(C)=C/CNC(=O)C[C@H]1C[C@H](C(=O)N(C(C)C)C(C)C)[C@@]2(C)c3[nH]c4ccc(Cl)cc4c3CCN2C1=O	.	.	-4%	0%	.	.
O=C1N=C(N2CCCCC2)S/C1=C\c1ccncc1	?	-11	15%	27%	?	-2
CCOC(=O)c1c(NC(=S)NCc2ccccc2)sc2c1CCN(C(=O)OCC)C2	12µM*	-3	48%	?	5.9µM*	-2
COc1ccccc1CCC(=O)NCCCn1ccc2ccccc21	?	32	-8%	-20%	-22%	-6
CC(=O)Nc1cccc(-c2csc(N)n2)c1	26%	30	6%	7%	?	-2
O=C(Nc1cnccn1)Nc1ccccc1Cl	41%	62	1%	?	42%	12
CS(=O)(=O)NN1C(=O)c2ccccc2NC1c1ccccc1F (configuration not stated)	38%	25	11%	12%	0%	0
CC(C)OCCCNc1ncc2c(n1)CC(c1cccs1)CC2=O (configuration not stated)	?	23	11%	0%	13µM*	10
CCN1CCn2c3c(c4cccc(C)c42)CCCC31 (configuration not stated)	?	-5	-30%	-23%	6%	-3
COc1cc(C2C(C#N)=C(N)Oc3cc(C)n(CCN4CCOCC4)c(=O)c32)cc(OC)c1OC (configuration not stated)	?	52	6%	29%	.	41*
CCCCCN1CC(=O)N2Cc3[nH]c4ccccc4c3C[C@H]2C1=O	?	-7	-1%	-6%	?	8
CCCC(C)(C)C(=O)N1CCC1(C)C(=O)NS(=O)(=O)c1ccc(Br)cc1 (configuration not stated)	.	.	1%	.	.	.
O=C(Nc1nnc(SCc2ccccc2)s1)c1cccc([N+](=O)[O-])c1	10%	11	-11%	18%	-2%	5
CC(C)Oc1ccc(C(=O)NC(=S)N2CCOCC2)cc1	16%	45*	64%	20%	?	32*
COc1ccc(/C=N\NC(=O)c2nn(C)cc2Cl)cc1CN1CCOCC1	28%	10	-13%	5%	51%	2
Cc1ccc2c(c1)[C@@H]1[C@H](CO2)[C@H](c2ccccc2)[C@]2(C)C(=O)N[C@H](C)C(=O)N12	.	.	10%	16%	.	.
Cc1nnc(SC(C)C(=O)Nc2ccc3c(c2)OCCO3)s1 (configuration not stated)	8%	-7	-2%	3%	10µM*	8
CC1(C)c2ccccc2-c2nc3ccccc3cc2C1O (configuration not stated)	-4%	16	0%	16%	-2%	18*
IC(I)I	-8%	.	.	.	-10%	.
Cc1cc(C(=O)COc2ccc(F)cc2Br)c(C)n1C	-16%	63	-5%	11%	-6%	30*
Cc1nonc1C(=O)N/N=C/c1ccc(O)c(O)c1	11%	99*	1%	?	9%	42*
O=C(CN1C(=O)NC(c2ccccc2)(c2ccccc2)C1=O)N1CCN(c2ccc(F)cc2)CC1	12µM*	.	-11%	?	?	.
Cn1c(-c2nnn(-c3ccc(F)cc3)n2)cc2ccccc21	324%	65*	.	.	87%	55*
CC(C)C1C(=O)N(Cc2cn(CCC3OCCO3)nn2)CCS(=O)(=O)N1Cc1ccc(-c2ccccc2Cl)cc1 (configuration not stated)	.	.	-14%	.	.	.
